Bioassay records: PubChem BioAssay, National Center for Advancing Translational Sciences (NCATS)
An excerpt weighted towards active compounds, which were near 21% of everything screened.
Pf growth 96h = inhibits malaria parasite growth, 96 h | P. falciparum luciferase reporter growth, 96 h | Potency, µM (top dose mostly 28.7 µM), for inactives: at the top dose activity change, negative = inhibition, usual class: inhibitors | actives 6.9% (n = 320,000) | AID 504834; note: potency is the fitted concentration of half-maximal effect; % is set by controls: 0 for no effect and ±100 for the full control effect
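Cell-based qHTS: luciferase-tagged P. falciparum in erythrocytes (2% hematocrit, 0.05% parasitemia final) incubated with compounds for 96 hours, 37 C, 5% CO2; luciferase detection reagent then added and luminescence measured.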
Shiga toxin inh = blocks Shiga toxin action in Vero cells. inhibition, % at 38.7 µM. Vero cells, Shiga toxin protein synthesis inhibition reporter. actives 9.2% (n = 290,000). AID 2315; in the data active = inhibition mostly above about 28%, no sharp cut-off; inactive = mostly below about 43%; note: 0% is about no effect
Cycloheximide cs = affects cycloheximide protein synthesis inhibition readout, counter-screen | max response, % | actives 12% (n = 300,000) | cell reporter, cycloheximide protein synthesis inhibition counterscreen | AID 2314; in the data active = max response mostly above about 13%, no sharp cut-off; inactive = mostly below about 14%; note: read at 38.3 µM for the half of the compounds with a filed dose; 0% is about no effect
NS1 inh = inhibitors of influenza NS1 protein function; Potency, µM (top dose mostly 46.1 µM), inactives show at the highest dose activity, positive = more growth; actives 0.4% (n = 270,000); AID 2326; calls by dose curve; note: potency is the fitted concentration of half-maximal effect; actives are rising curves; nearly all actives have a fitted effect of over 50% in size
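Recovery from NS1-induced slow growth read by OD600 in budding yeast switched to galactose assay medium (pH 6.0, -URA) at 1:100 dilution. Compound 23 nl per well; the matching strain lacking NS1 serves as control.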
Pf growth 48h = P. falciparum growth inhibition at 48 hours (one generation); P. falciparum luciferase growth in erythrocytes, 48 h; Potency, µM (doses to about 28.7 µM), without a hit: at the top dose activity change, negative = inhibition, most hits filed as inhibitors; actives 5.9% (n = 310,000); AID 504832; note: potency is the fitted concentration of half-maximal effect; % is set by controls: 0 for no effect and ±100 for the full control effect
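Compounds are pin-transferred into medium, infected erythrocytes (2% hematocrit, 0.1% parasitemia final) are added, and plates sit one parasite generation at 37 C in 5% CO2. Detection reagent is then added and luminescence measured.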
Starred values were filed as active, the others as inactive; i = inactive; ? = inconclusive; . = no result given; [ ] = remark or other dose. Unless noted, calls come from the whole dose curve; as a rule, active = well fitted inhibition curve with a large enough effect; inconclusive = small, poorly fitted or top-dose-only effect, or another doubt; inactive = no such curve, though single readings can be large or run the other way.

SMILES	Pf growth 96h	Shiga toxin inh	Cycloheximide cs	NS1 inh	Pf growth 48h
CN(C)c1ccc(/C=N/NC(=S)NCc2ccco2)cc1	56.1%	23.4*	16.1	5.5%	23.1%
O=C(Nc1cccnc1)c1ccc(Cl)c(S(=O)(=O)N2CCOCC2)c1	-22.7%	-8.2	-5.2	-5.1%	-26.2%
CN(Cc1ccsc1)C(=O)Cn1cc(Br)ccc1=O	82.5%	77.6*	28.9*	-10.6%	101.9%
CCc1nnc(NC(=O)CSc2ncc(-c3ccccc3)n2C)s1	25.2%	102.0*	54.3*	.	65.0%
Cc1oc(-c2cccc(F)c2)nc1CN1CCCCC1CCn1cccn1 (centres undefined)	0.0%	9.9	-2.4	11.9%	13.1µM*
CC(C(=O)O)n1nc(-c2ccccc2)c2ccccc21 (centres undefined)	-0.5%	-7.7	-0.9	-5.0%	2.7%
COc1ccccc1CNC(=O)CCN1C(=O)c2ccccc2C1=O	60.6%	-5.1	-1.7	2.1%	28.7%
C/C=C/c1ccc(OCCCCOc2ccccc2F)c(OC)c1	?	5.7	4.4	-33.3%	1.9%
CC(=O)Oc1ccc(C23CC4CC(CC(C4)C2)C3)cc1C(=O)O	9.3%	36.6*	-2.6	-6.6%	3.4%
Cn1c(CN2CCCC2)nc2cc(NC(=O)c3ccc(Cl)cc3)ccc21	-24.1%	42.4*	35.4*	.	?
COc1ccc(Cl)cc1-c1ccc(C(=O)O)o1	.	i	3.9	.	.
O=C1CCC(C(=O)Nc2cccc(Oc3ccccc3)c2)=NN1	?	16.0	14.7*	.	-15.4%
Cc1cccc(-c2nnc(-c3ccccc3)o2)c1	137.3%	55.6*	33.4*	-100.1%	141.5%
CC(C)C(C)NC(=O)CSc1nc2scc(-c3ccco3)c2c(=O)n1-c1ccccc1 (centres undefined)	.	11.4	-3.6	6.3%	11.7µM*
CN1OCC(S(=O)(=O)c2ccccc2)C1c1ccccc1 (centres undefined)	11.0%	-3.1	8.6	.	-5.3%
O=C(/C=C/c1ccc(Cl)cc1Cl)NC(=S)Nc1ccccn1	-11.3%	85.7*	38.0*	-3.9%	154.8%
CSc1ccccc1OCc1cc(C(=O)NCc2cnc(C)cn2)no1	28.6%	-5.1	6.8	-20.4%	47.3%
O=C(CNC(=O)c1ccccc1)N/N=C/c1ccc([N+](=O)[O-])s1	4.15µM*	12.4	20.1	.	?
COc1ccccc1C(=O)NC(CCSC)C(=O)N1CCC(Cc2ccccc2)CC1 (centres undefined)	?	.	.	.	14.7µM*
Cc1cc(C(=O)N/N=C2\CC(=O)c3ccccc32)c(C)n1-c1ccc(F)cc1	2.33µM*	41.1*	22.5*	11.6%	4.65µM*
COC(=O)COc1ccc(S(=O)(=O)Nc2ccccc2C(=O)OC)cc1	.	-7.5	-4.2	-9.0%	24.2%
O=C(Nc1ccc2c(c1)C(=O)OC2)c1ccc(F)cc1F	97.3%	34.9*	26.5*	-5.4%	56.2%
CC(C)CC(=O)Nc1cc2c3c(c1)C(C)C(=O)N3CCC2 (centres undefined)	22.5%	-9.6	19.3	0.4%	4.9%
CCOC(=O)c1csc(NC(=O)CN2CCOCC2)n1	25.1%	-6.6	-5.1	5.2%	0.5%
CCOC(=O)c1c(S(=O)(=O)NCC(=O)N2CCN(c3ccccc3)CC2)c(C)n(C)c1C	21.8%	-4.7	11.2	0.1%	-1.8%
SMILES	Pf growth 96h	Shiga toxin inh	Cycloheximide cs	NS1 inh	Pf growth 48h
O=C(NCC1CC1)c1onc(CSc2nc3ccccc3[nH]2)c1C(=O)NCC1CC1	10.4µM*	-4.5	-1.4	13.5%	?
Cc1cccc(NCCC(=O)c2ccc(Br)cc2)c1	33.9%	41.8	24.4*	-18.2%	13.2%
CCOc1cc(/C=N/NC(=O)Nc2ccccc2)ccc1O	-29.1%	71.5*	37.2*	-2.4%	47.8%
CCOc1ccc(S(=O)(=O)N2CCOCC2)cc1NC(=O)C1=COCCO1	-0.4%	.	.	.	-11.1%
CN(C)c1ccnc(Oc2ccc(C(C)(C)C)cc2)c1C#N	?	72.6*	37.4*	-9.2%	?
CCc1nn(C(CC)C(=O)NCc2cccc(OC)c2)c(=O)c2cc3occc3n12 (centres undefined)	34.8%	-5.7	16.9	6.6%	13.2%
Cc1cccc(C(=O)NC(=S)N2CCc3ccccc3C2)c1	-25.4%	5.4	1.0	-20.9%	-3.1%
CCc1ccc(NC(=O)c2ccc(NC3=NC4CS(=O)(=O)CC4S3)cc2)cc1 (centres undefined)	?	11.8	-2.3	-11.1%	-3.7%
Cc1ncc(CO)c(/C=N/Nc2ccc(C(F)(F)F)cn2)c1O	2.33µM*	-3.7	-4.2	3.5%	?
O=C(c1cc(-c2ccccc2)nc2ccccc12)N1CCN(C2CCS(=O)(=O)C2)CC1 (centres undefined)	?	.	.	.	13.4%
COc1cc(C(=O)Nc2ccc3c(c2)OCO3)ccc1OCc1c(C)noc1C	?	24.3	0.9	3.9%	0.0%
O=C(CN(C(=O)c1csnn1)c1cccc2ccccc12)NCc1ccc(F)cc1	7.6%	-6.7	8.3	-9.9%	-0.6%
Clc1cccc(N/N=C(\Cc2nc3ccccc3[nH]2)c2ccccc2)c1	4.15µM*	54.1*	21.2*	8.7%	11.7µM*
COCCCNC(=S)N1CCN(S(=O)(=O)c2ccc(OC)cc2)CC1	-14.5%	16.0	-3.4	2.2%	?
N/C(=N/OC(=O)c1ccc(Cl)cc1)c1ncc([N+](=O)[O-])s1	?	66.4*	25.7*	-4.6%	?
CCOc1ccc(NC(=O)C2C(c3ccccc3)C2(Cl)Cl)cc1 (centres undefined)	?	41.7*	21.0*	-11.4%	0.0%
C/C(=N/NC(=O)CNc1ccc(Cl)cc1C)c1ccc(C)cc1	?	-13.3	-5.0	.	22.4%
O=C(Nc1ccccc1N1CCN(C(=O)c2ccccc2)CC1)c1ccc(Br)o1	9.28µM*	-19.3	-2.7	-65.7%	0.0%
COc1ccccc1NC(=O)c1cc(S(=O)(=O)NCc2ccccc2)ccc1F	5.22µM*	-7.2	-1.0	.	?
S=c1[nH]nc(-c2ccc(Cl)cc2Cl)n1-c1ccccc1	?	.	39.7*	3.6%	194.2%
CN1CCN(C(=O)/C=C/c2ccc(Cl)cc2)CC1	8.6%	33.3	24.5*	.	51.2%
CCN(CC)S(=O)(=O)c1ccc2[nH]cc(C(=O)NC3CC3)c(=O)c2c1	0.465µM*	-4.9	1.2	2.6%	-6.7%
CCOC(=O)C1CCCN(C(=O)c2cc3cc4ccc(OC)cc4nc3o2)C1 (centres undefined)	48.3%	33.9	0.4	-15.0%	-18.9%
O=C(O)Cn1c(=O)c2c3c(sc2n(Cc2ccccc2F)c1=O)CCCC3	35.9%	-15.2	-2.2	2.9%	8.5%[0.00184 µM]
CCOC(=O)c1c(/N=C/c2ccc(C)cc2O)sc2c1CCN(C)C2	?	-2.2	1.5	-0.2%	?
O=C1NC2(CCc3ccccc3C2)C(=O)N1CCOc1cccc(Cl)c1 (centres undefined)	19.7%	12.7	-1.8	-30.1%	3.4%
O=C(Nn1c(C2CCCCC2)nc2ccccc2c1=O)c1ccc([N+](=O)[O-])cc1Cl	7.3%	-2.2	-2.2	5.1%	2.3%
COc1ccccc1CNc1ccc(N2CCCCC2)cc1	?	44.8	24.0	-7.6%	?
Cc1ccc(NC(=O)CSc2nnc(CCCCCNC(=O)OC(C)(C)C)o2)c(C)c1	13.1µM*	-3.9	-3.6	-5.2%	-13.5%
